Molecules are shown by their SMILES. Several values for one entry are separate records, joined by “and”; a condition that tells them apart may be missing. Equal entries are not always repeated. Inconclusive results are not listed. Activity calls are given as the source filed them. How the source made its calls: active means hit-call score of the fitted dose curve at least 0.9, where 1 is the maximum; inconclusive means response in the unintended direction; inactive means score below 0.9.

Sequence of human Caspase 5 (CASP5), CASP5 (gene 838) (P51878 whole entry, looked up): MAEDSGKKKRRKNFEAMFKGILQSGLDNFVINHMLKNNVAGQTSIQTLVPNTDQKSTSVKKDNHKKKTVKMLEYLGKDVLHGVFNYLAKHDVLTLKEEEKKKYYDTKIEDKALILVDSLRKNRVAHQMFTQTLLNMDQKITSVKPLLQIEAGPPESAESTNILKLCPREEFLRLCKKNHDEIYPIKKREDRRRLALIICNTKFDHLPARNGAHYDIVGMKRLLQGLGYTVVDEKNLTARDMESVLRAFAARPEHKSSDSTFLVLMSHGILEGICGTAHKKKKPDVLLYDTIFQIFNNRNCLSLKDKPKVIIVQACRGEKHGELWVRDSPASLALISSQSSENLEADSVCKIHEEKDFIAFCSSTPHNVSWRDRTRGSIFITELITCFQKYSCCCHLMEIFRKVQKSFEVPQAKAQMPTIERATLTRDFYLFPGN

One experiment deals with human Caspase 5 (CASP5), CASP5 (gene 838) (UniProt P51878). The experiment can be described thus: NVS_ENZ_hCASP5: NovaScreen (NVS) Enzymatic Assay for human Caspase 5 (CASP5) (AID 2283137). A digest of the protocol:
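Fluorescent substrate readout of CASP5 activity (loss-of-signal), measured 2 h post-dose. Protein expressed in E. coli. Primary screen duplicate at 25 uM; actives meeting threshold (e.g., 30% inhibition) rerun singleton, max 50 uM.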
`CC[C@H](C)[C@H]1O[C@]2(C=C[C@@H]1C)C[C@@H]1C[C@@H](C/C=C(\C)[C@@H](O[C@H]3C[C@H](OC)[C@@H](O[C@H]4C[C@H](OC)[C@@H](NC)[C@H](C)O4)[C@H](C)O3)[C@@H](C)/C=C/C=C3\CO[C@@H]4[C@H](O)C(C)=C[C@@H](C(=O)O1)[C@]34O)O2`: the result was inactive.

On to `Cc1ccn2nc(S(=O)(=O)Nc3c(F)cccc3F)nc2n1`, for which the molecule was called inactive.

In general, AC50 refers to the concentration giving half of the maximal activity seen. Turning to `CN(C)[C@@H]1C(=O)C(C(N)=O)=C(O)[C@@]2(O)C(=O)C3=C(O)c4c(O)cccc4[C@@](C)(O)[C@H]3[C@H](O)[C@@H]12`, the AC50 is 5.15 µM (active) and 683 nM (active).

With `S=C1NCCN1`, the result was inactive.

The target in another experiment is human AKT serine/threonine Kinase 1 (AKT1), AKT1 (gene 207) (UniProt P31749). Briefly: NVS_ENZ_hAKT1: NovaScreen (NVS) Enzymatic Assay for human AKT serine/threonine Kinase 1 (AKT1) (AID 2283138). In outline: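 Fluorescence and mobility-shift readout of kinase activity, taken 1 h post-dosing in a cell-free format with recombinant protein. Primary screen at 25 uM in duplicate; hits (e.g. 30% inhibition) retested in concentration series topping at 50 uM.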
Sequence of human AKT serine/threonine Kinase 1 (AKT1), AKT1 (gene 207) (P31749 whole entry, looked up): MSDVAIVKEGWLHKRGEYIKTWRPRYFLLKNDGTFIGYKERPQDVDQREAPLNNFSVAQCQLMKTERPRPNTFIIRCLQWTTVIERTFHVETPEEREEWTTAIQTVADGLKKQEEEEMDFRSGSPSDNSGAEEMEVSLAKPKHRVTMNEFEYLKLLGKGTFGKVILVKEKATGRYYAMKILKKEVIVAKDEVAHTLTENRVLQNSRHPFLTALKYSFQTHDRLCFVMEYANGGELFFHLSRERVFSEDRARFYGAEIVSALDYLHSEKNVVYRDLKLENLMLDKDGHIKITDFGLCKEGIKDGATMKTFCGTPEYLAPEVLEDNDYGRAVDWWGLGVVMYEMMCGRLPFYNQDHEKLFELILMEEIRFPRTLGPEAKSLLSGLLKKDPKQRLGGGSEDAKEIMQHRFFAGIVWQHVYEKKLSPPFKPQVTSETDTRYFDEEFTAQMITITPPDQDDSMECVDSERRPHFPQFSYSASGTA
Regarding `CCCCOC(=O)c1ccccc1C(=O)O`, the call was inactive.

With `Nc1c(Cl)cc([N+](=O)[O-])cc1Cl`, the call was inactive.

As for `S=C1NCCN1`, the outcome was inactive.

Take `CCOP(=O)(SC(C)CC)N1CCSC1=O` (stereo not drawn): the molecule was classed as inactive.

For the origin of these results see PubChem BioAssay (EPA / NIEHS).
